Source: PubChem
HDAC3 inh: human HDAC3 inhibition. O15379. recombinant HDAC3, fluorogenic peptide/trypsin coupled, fluorescence. inhibition, % at 8.3 µM. 320,000 compounds, 0.15% hits. AID 2718; in the data active means inhibition above about 26%, passing the limit was not always enough; inconclusive means no clear call, values can overlap the other calls
PHOSPHO1 block: PHOSPHO1 (human) inhibition. recombinant PHOSPHO1, absorbance phosphatase assay. AID 1565. 290,000 compounds, 1.1% hits. inhibition, % at 13.3 µM. Q8TCT1; in the data active means inhibition above about 60%
ANO1 activ: mouse TMEM16A channel activation, primary screen | HEK293 TMEM16A/YFP-H148Q/I152L, iodide quench fluorescence; active compounds read low | B-score at 10 µM | 340,000 compounds, 0.3% hits | AID 623877;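 active means fluorescence-ratio B-score plate-corrected deviation score at least 3 library SD below zero, with starting fluorescence score within 5 deviations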;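 further: channel opened by trigger with iodide after compound preincubation; score built on the fluorescence ratio of max minus min over baseline; more negative score means more quench and so TMEM16A activation or potentiation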
ANO1 block: blocks the mouse calcium-activated chloride channel TMEM16A; 310,000 compounds, 1.2% hits; Q8BHY3; normalized B-score (activity score, 25-100; higher = stronger inhibition) at 10 µM; HEK293 TMEM16A/YFP iodide influx fluorescence, ionomycin; AID 588511;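 active means ratio plate-corrected score three or more library SD toward inhibition, starting fluorescence score within five deviations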;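 further: score derived from kinetic fluorescence span divided by baseline fluorescence per well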
CHT block: inhibitors of human choline transporter CHT; Q9GZV3; 310,000 compounds, 0.86% hits; B-score at 10 µM; AID 488975; CHT-expressing cells, membrane potential dye, choline response; active compounds read low;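 active means B-score over 3 SD under the library average, and starting fluorescence ratio not unusually high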;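 further: choline stimulus applied at its EC90 after an EC20 pre-addition; B-score computed on integrated fluorescence ratio after choline addition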
Target sequence (Q9GZV3 whole entry, looked up): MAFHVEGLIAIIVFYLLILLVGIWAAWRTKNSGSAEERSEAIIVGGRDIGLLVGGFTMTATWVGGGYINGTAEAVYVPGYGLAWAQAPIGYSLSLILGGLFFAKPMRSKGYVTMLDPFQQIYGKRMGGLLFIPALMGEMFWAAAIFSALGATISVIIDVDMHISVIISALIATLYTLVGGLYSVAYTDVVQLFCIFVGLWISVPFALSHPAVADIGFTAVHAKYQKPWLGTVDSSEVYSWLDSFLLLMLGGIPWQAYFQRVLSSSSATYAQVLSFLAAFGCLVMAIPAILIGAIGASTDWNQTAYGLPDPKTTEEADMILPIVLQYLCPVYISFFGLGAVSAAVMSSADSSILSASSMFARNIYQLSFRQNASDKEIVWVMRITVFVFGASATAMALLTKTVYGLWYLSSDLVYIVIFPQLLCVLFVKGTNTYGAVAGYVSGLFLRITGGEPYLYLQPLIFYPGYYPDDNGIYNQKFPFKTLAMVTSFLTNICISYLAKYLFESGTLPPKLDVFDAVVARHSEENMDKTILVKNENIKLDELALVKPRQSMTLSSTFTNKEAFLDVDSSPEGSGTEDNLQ
CHT allo act: allosterically activates the human high affinity choline transporter; B-score at 10 µM; CHT-expressing cells, membrane potential dye, choline EC20; active compounds read high; LV-AA mutant CHT in HEK293 cells; Q9GZV3; 310,000 compounds, 0.49% hits;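 active means initial fluorescence not abnormally high and integrated response B-score, plate-corrected, over 3 SD above library mean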
CHT block conf: human CHT inhibition, confirmatory screen | shares compounds with CHT block | CHT-expressing cells, choline membrane potential dye; LV-to-AA substituted CHT, HEK293 cells | 2,400 compounds, 70% hits | CHT activity remaining % of control (active compounds read low), % at 10 µM;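 active means choline transporter activity left, mean of duplicates at 10 µM, below buffer-only control mean minus 3 SD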;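 further: depolarization triggered by choline at its EC90 following an EC20 pre-addition; 0% = hemicholinium-3 full block and 100% = buffer-only control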
HEK293 MPD ctr: CHT inhibitor counter-screen hit in parental HEK293 cells | shares compounds with CHT block | membrane potential dye, choline response; active = decrease or increase beyond buffer ±3SD | membrane potential ratio readout (active if shifted either direction beyond buffer ±3SD; no single direction) at 10 µM | 2,400 compounds, 4% hits;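 further: parental cells lack the transporter so any hit is non-specific; ratio is peak minus trough fluorescence over baseline after EC90 choline challenge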
An asterisk follows results filed as active. Hits are enriched below; roughly 3.2% of the tested compounds scored in any of these assays.

For CCc1cc([N+](=O)[O-])cc(CC)c1N the results were HDAC3 inh 6, PHOSPHO1 block 14, ANO1 activ inactive, ANO1 block inactive, CHT block -5.9*, CHT allo act inactive, CHT block conf 40%* and HEK293 MPD ctr inactive.
CC(C)[C@H](NC(=O)c1ccccc1)C(=O)OCC(=O)c1ccc2c(c1)NC(=O)CO2 was read as HDAC3 inh 8, PHOSPHO1 block 16, ANO1 activ inactive, ANO1 block inactive, CHT block -9*, CHT allo act inactive, CHT block conf 33%* and HEK293 MPD ctr inactive.
`Cc1ccc(C(=O)Nc2ccccc2C(=O)NCC2CCCO2)cc1` (centres undefined) gave HDAC3 inh 0, PHOSPHO1 block -2, ANO1 activ inactive, ANO1 block inactive, CHT block inactive and CHT allo act inactive.
For CCn1c(CNc2ccc(C)cc2C)nnc1SCC(=O)N1CCCc2ccccc21 the results were HDAC3 inh 2, PHOSPHO1 block -111, ANO1 activ inactive, ANO1 block inactive, CHT block inactive and CHT allo act inactive.
Screening Cc1cc(C)c2cc(C=O)c(Cl)nc2c1 returned HDAC3 inh -1, PHOSPHO1 block -14, ANO1 activ inactive, ANO1 block inactive, CHT block -6.1*, CHT allo act inactive, CHT block conf inactive and HEK293 MPD ctr inactive.
`CCOC(=O)CCCNC(=O)CCNC(=O)c1ccc(OC(C)C)cc1` gave HDAC3 inh -5, PHOSPHO1 block -18, ANO1 activ inactive, ANO1 block inactive, CHT block inactive and CHT allo act inactive.
For CC(C)Oc1ccc(C(=O)NC2(C(F)(F)F)N=C3SCCN3C2=O)cc1 (centres undefined) the results were HDAC3 inh -3, PHOSPHO1 block 10, ANO1 activ inactive, ANO1 block inactive, CHT block inactive and CHT allo act inactive.
`Cn1cc(C(c2ccccn2)c2cn(C)c3ccccc23)c2ccccc21` gave HDAC3 inh 4, PHOSPHO1 block 10, ANO1 activ inactive, ANO1 block inactive, CHT block inactive and CHT allo act inactive.
CC(C)CC1NC(=O)N(CC(=O)c2ccc3c(c2)OCCO3)C1=O (centres undefined) was read as HDAC3 inh -1, PHOSPHO1 block -7, ANO1 activ inactive, ANO1 block inactive, CHT block inactive and CHT allo act inactive.
Screening C/C(=N\NC1=NCCN1)c1ccccc1 returned HDAC3 inh 2, PHOSPHO1 block 51, ANO1 activ inactive, ANO1 block inactive, CHT block -6.5*, CHT allo act inactive, CHT block conf 32%* and HEK293 MPD ctr inactive.
For CCc1nnc(NS(=O)(=O)c2ccc(NC(=O)COc3ccc4ccccc4c3)cc2)s1 the results were HDAC3 inh 3, PHOSPHO1 block 37, ANO1 activ inactive, ANO1 block inactive, CHT block -5.8*, CHT allo act inactive, CHT block conf inactive and HEK293 MPD ctr inactive.
For Nn1c(CSc2nc3ccccc3o2)nnc1CSc1nc2ccccc2o1 the results were HDAC3 inh 2, PHOSPHO1 block 26, ANO1 activ inactive, ANO1 block inactive, CHT block inactive and CHT allo act inactive.
`CC[C@H](C)[C@H](NC(=O)c1ccc(Cl)cc1)C(=O)OCC(=O)c1ccc2c(c1)NC(=O)CO2` gave HDAC3 inh -14, PHOSPHO1 block 23, ANO1 activ inactive, ANO1 block inactive, CHT block -5.7*, CHT allo act inactive, CHT block conf 32%* and HEK293 MPD ctr inactive.
`CC(C)NC(=O)CSc1nnc2sc3ccccc3n12` gave PHOSPHO1 block 29, ANO1 activ inactive, ANO1 block inactive, CHT block inactive and CHT allo act inactive.
Cc1csc(NC(=O)CCN2C(=O)c3ccccc3S2(=O)=O)n1 was read as HDAC3 inh -4, PHOSPHO1 block -40, ANO1 activ inactive, ANO1 block inactive, CHT block -5.9*, CHT allo act inactive, CHT block conf 69%* and HEK293 MPD ctr inactive.
For CN(CC(=O)Nc1cccc(S(=O)(=O)N2CCCC2)c1)CC(=O)Nc1ccc(F)c(F)c1F the results were ANO1 activ inactive.
`CCCN(C(=O)Cc1coc2cc(C)c(C)cc12)c1c(N)n(Cc2ccccc2)c(=O)[nH]c1=O` gave HDAC3 inh 3, ANO1 activ inactive, ANO1 block inactive, CHT block inactive and CHT allo act inactive.
`Cc1[nH]n(-c2ccc([N+](=O)[O-])cc2)c(=O)c1C=NCCN1CCN(C(=O)C(C)C)CC1` gave PHOSPHO1 block 16, ANO1 activ inactive, ANO1 block inactive, CHT block inactive and CHT allo act inactive.
Screening COc1ccc(C(CNC(=O)c2cccc(S(=O)(=O)Nc3ccc(C)cc3)c2)N2CCCCC2)cc1 (centres undefined) returned HDAC3 inh -1, ANO1 activ inactive, ANO1 block inactive, CHT block -14*, CHT allo act inactive, CHT block conf 12%* and HEK293 MPD ctr inactive.
Cc1cccc(NS(=O)(=O)c2cccc(C(=O)NCC(c3ccco3)N3CCCCC3)c2)c1 (centres undefined) was read as HDAC3 inh -2, ANO1 activ inactive, ANO1 block inactive, CHT block -6.7*, CHT allo act inactive, CHT block conf 14%* and HEK293 MPD ctr inactive.
For CC(C)[C@H]1C(=O)Nc2ccccc2N1C(=O)N[C@@H](Cc1ccccc1)C(=O)N[C@H](Cc1ccccc1)C(=O)O the results were HDAC3 inh 0, PHOSPHO1 block 23, ANO1 activ inactive, ANO1 block inactive, CHT block -7.2*, CHT allo act inactive, CHT block conf inactive and HEK293 MPD ctr inactive.
For COc1ccc(-c2csc3ncnc(NCCCO)c23)cc1 the results were HDAC3 inh -7, PHOSPHO1 block 25, ANO1 activ inactive, ANO1 block inactive, CHT block -5.8*, CHT allo act inactive, CHT block conf 59%* and HEK293 MPD ctr inactive.
Screening CC1CCN(C(=O)CSc2nc3ccccc3s2)CC1 returned HDAC3 inh -3, PHOSPHO1 block 42, ANO1 activ inactive, ANO1 block inactive, CHT block inactive and CHT allo act inactive.
